SRC1 inh: SRC1 coactivator transcriptional activity inhibitors, primary screen, cell-based, luminescence; Nuclear receptor coactivator 1 (Homo sapiens), Q15788; HEK293 GAL4-SRC1 luciferase reporter; inhibition, % at 3.6 µM; 360,000 compounds, 0.12% hits;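 active = inhibition above the campaign mean plus 3 SD, with each screening campaign given its own cutoff, cut at about 60% in these data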;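 note: 0% = DMSO treated cells and 100% = gossypol at 36 µM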
NR2F2 inh: NR2F2 transcriptional activity inhibitors, primary screen, cell-based, luciferase reporter, HEK293T, luminescence; COUP transcription factor 2 (Homo sapiens), P24468; HEK293T NGFI-A luciferase reporter; inhibition, % at 8.6 µM; 370,000 compounds, 0.7% hits; AID 686940, 2013;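 active = inhibition above a per-plate cutoff, mean inhibition of test wells between control levels plus 3 SD, cut at about 38% in these data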;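 note: cells cotransfected with COUP-TFII expression vector driving the NGFI-A reporter; 0% = median of COUP-TF2 test wells and 100% = reporter-only cells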
LRH-1 inv ag: LRH-1 (NR5A2) inverse agonists, primary screen, cell-based, luminescence, HEK293T, StAR-luciferase reporter; Nuclear receptor subfamily 5 group A member 2 (Homo sapiens), O00482; LRH-1 transfected, 24 h; inhibition, % at 3.6 µM; 360,000 compounds, 0.13% hits; AID 602396, 2012;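 active = inhibition above the mean inhibition of all tested compounds plus 3 SD, cut at about 73% in these data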;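 note: 0% = DMSO wells and 100% = reporter-only cells lacking LRH-1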
SRC2 inh: inhibition of GAL4-SRC2 driven luciferase reporter, primary screen, SRC2 inhibitor project, cell-based, luminescence | Nuclear receptor coactivator 2 (Homo sapiens), Q15596 | HEK293 GAL4-SRC2 luciferase reporter | 370,000 compounds, 0.17% hits | inhibition, % at 9 µM;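 active = inhibition above the mean inhibition of all tested compounds plus 3 SD, set per campaign, cut at about 52% in these data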;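 note: 0% = DMSO treated cells and 100% = cells given Gossypol at 36 µM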
NCOA3 inh: SRC3 coactivator transcriptional activity inhibitors, primary screen, cell-based, luminescence; Nuclear receptor coactivator 3 (Homo sapiens), Q9Y6Q9; HEK293 GAL4-SRC3 luciferase reporter; inhibition, % at 3.6 µM; 360,000 compounds, 0.17% hits; AID 588352, 2011;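 active = inhibition above a per-campaign cutoff, the mean of all compounds plus 3 SD, cut at about 60% in these data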;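 note: 0% = DMSO-treated cells and 100% = gossypol-treated cells at 36 µM; higher means less SRC3-driven luciferase light from the GAL4 reporter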
Gli-Sufu block: Gli-Sufu pathway antagonists, primary screen, luciferase luminescence, Sufu-KO-LIGHT cells, uHTS | Sufu-KO-LIGHT fibroblasts, Gli luciferase reporter luminescence | inhibition, % at 5 µM | 340,000 compounds, 0.74% hits | AID 588413, 2011;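 active = inhibition above about 55%, limit read from the data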;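 note: 0% = DMSO-treated cells and 100% = wells with medium but no cells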
* = called active by the depositor; . = no result given. Sampled rows, rich in hits. Any-hit rate of the full collection: about 1.3%.

SMILES | SRC1 inh | NR2F2 inh | LRH-1 inv ag | SRC2 inh | NCOA3 inh | Gli-Sufu block
COc1ccc(N2CCN(S(=O)(=O)c3ccc4c(c3)NC(=O)CS4)CC2)cc1 | -19 | 1 | 2 | 10 | -16 | -9
COc1ccc(CCN(Cc2cccs2)S(=O)(=O)c2ccccc2)cc1OC | . | 8 | . | -2 | . | .
O=C(N/N=C/c1cc2c3c(c1O)CCCN3CCC2)c1ccccc1O | 66* | -28 | 63 | 7 | 68* | 17
COc1ccc(OC(=O)C(C)N2C(=O)c3ccccc3C2=O)cc1 (stereo not drawn) | 13 | 21 | -6 | 8 | -5 | 4
CCC(=O)N1c2ccc(S(=O)(=O)N3CCN(c4ccc([N+](=O)[O-])cc4)CC3)cc2CC1C (stereo not drawn) | 12 | 9 | 12 | 8 | 14 | 58*
CC(=NNC(=S)N1CCC1)c1ccccn1 | 22 | 6 | 4 | -84 | 11 | 89*
COc1ccc(C(=O)Nc2ccc(-c3ccc(C)o3)cc2)cc1S(=O)(=O)N1CCOCC1 | 25 | 75* | 24 | 16 | 22 | 12
CC(C)(C)c1ccc(C(=O)CCC(=O)OCC(=O)NCCc2ccc(S(N)(=O)=O)cc2)cc1 | -3 | 29 | 26 | 54* | -2 | 3
S=c1nc(C2COc3ccccc3O2)[nH][nH]1 (stereo not drawn) | -14 | -28 | -22 | -34 | -18 | -12
CN(C)CCCN1C(=O)c2cccc3cccc(c23)C1=O | 2 | -4 | -14 | -16 | 2 | 1
Cc1ccccc1CN1C(=O)c2ccccc2S1(=O)=O | 8 | -17 | 2 | -2 | 4 | 26
COc1ccccc1Cc1c(-c2cccc(Br)c2)nc2ccc(C)cn12 | . | -28 | . | -26 | . | .
COc1cc(C(=O)Nc2ccc(C(F)(F)F)cc2)ccc1OCC(=O)N1CCOCC1 | -48 | -2 | -41 | -3 | -19 | -3
CCOc1cc(CNCCc2ccc(S(N)(=O)=O)cc2)ccc1OCc1ccccc1 | 1 | -13 | -5 | -2 | 10 | 46
COCCN(C(=O)CCC(=O)Nc1nccs1)C(C(=O)NC(C)(C)C)c1ccc(F)cc1 (stereo not drawn) | 15 | 5 | -2 | -10 | 1 | 0
COc1ccc(-c2cc(=O)[nH]c3ccccc23)cc1 | 0 | 6 | 19 | -29 | -8 | -17
NNC(=O)c1ccc(N2CCc3ccccc32)c([N+](=O)[O-])c1 | 5 | -14 | 11 | 7 | 10 | 0
CCc1nnc(NC(=O)c2cc(-c3ccccn3)nc3ccccc23)s1 | -4 | -4 | -23 | -9 | -5 | -1
CC1CN(S(=O)(=O)c2ccc(C(=O)NCCCn3ccnc3)cc2)CC(C)O1 (stereo not drawn) | 62* | 8 | 67 | 47 | 54 | 15
CC(=O)Nc1ccc(S(=O)(=O)N2CCC(C(=O)NCc3ccncc3)CC2)cc1 | 7 | -7 | -4 | -2 | 9 | -18
COC(=O)[C@]12C[C@H](CC(=O)NCc3cccs3)C(=O)N(Cc3ccccc3)C1=C[C@H](C1CCCC1)O[C@@H]2C | . | -1 | . | -16 | . | .
COc1ccc(-n2ncc3c(N4CCCCC4)ncnc32)cc1 | 64* | . | 60 | . | 67* | 56*
COc1ccccc1NC(=O)N(C)C[C@H]1OCc2cn(nn2)CCCC(=O)N([C@H](C)CO)C[C@@H]1C | . | -2 | . | 5 | . | .
O=C1Cc2c([nH]c3ccc([N+](=O)[O-])cc23)-c2ccccc2N1 | -9 | 38* | 7 | 35 | 73* | -80
CCOC(=O)N(C)C[C@H]1OCc2cn(nn2)CCCC(=O)N([C@@H](C)CO)C[C@@H]1C | . | 4 | . | 0 | . | .
SMILES | SRC1 inh | NR2F2 inh | LRH-1 inv ag | SRC2 inh | NCOA3 inh | Gli-Sufu block
O=C(CN1C(=O)c2ccccc2S1(=O)=O)c1ccc(OC(F)F)cc1 | 36 | . | 31 | . | 12 | 78*
COc1ccc(-c2n(CC(=O)OC3CC(C)CCC3C(C)C)c3ccccc3[n+]2C)cc1 (stereo not drawn) | 24 | -21 | 59 | 18 | 70* | 86*
CCCCOCCCNC(=O)C[C@H]1C[C@@]2(C(=O)OC)C(=C[C@H](C(C)C)O[C@@H]2C2CC2)N(Cc2ccccc2)C1=O | . | 0 | . | 17 | . | .
Cc1ccc(NC(=O)CCCOc2ccccc2)cc1S(=O)(=O)N1CCOCC1 | -2 | -6 | 1 | -13 | -6 | 0
CC1Cn2c(Cc3ccccc3)nnc2S1 (stereo not drawn) | 9 | -2 | 11 | 12 | -4 | .
COc1ccc(C(=O)C(CCC(CNC(C)(C)C)C(=O)c2ccc(OC)cc2)CNC(C)(C)C)cc1 (stereo not drawn) | 23 | 3 | 12 | 54* | 35 | -11
Cc1ccc(/C=C2\SC(=S)N(CCCC(=O)Nc3ccc(O)cc3)C2=O)cc1 | 23 | 31 | 9 | 67* | 47 | 42
CSc1ccccc1C(=O)Nc1nc2ccccc2[nH]1 | -74 | -27 | -97 | -63 | -87 | -61
CCC[C@@H](CN1CCC[C@H]1CN1C(N)=NC[C@@H]1Cc1ccccc1)N1C[C@@H]([C@H](C)CC)N(CCCC2CCCC2)C1=N | -13 | . | -3 | . | -4 | 61*
COc1ccc(OC)c(S(=O)(=O)N2CCCCC2C(=O)N2CCN(Cc3ccc(F)cc3)CC2)c1 (stereo not drawn) | . | 15 | . | 20 | . | .
CC(=O)Nc1ccc(NC(=O)c2nc(S(=O)(=O)Cc3cccc(C)c3)ncc2Cl)cc1 | -40 | -4 | -55 | 83* | -49 | 36
O=C(Nc1ccc([N+](=O)[O-])cc1)c1ccc(Cn2cc([N+](=O)[O-])cn2)cc1 | 54 | 0 | 78* | -26 | 48 | 25
CC(=O)NS(=O)(=O)c1ccc(NC(=O)c2cccc(S(=O)(=O)N3CCc4ccccc43)c2)cc1 | 4 | -10 | -7 | 9 | 8 | -1
O=c1c2ccccc2nc(/C=C/c2ccc([N+](=O)[O-])o2)n1CCCO | -21 | -32 | 36 | -11 | -25 | 71*
O=[N+]([O-])c1cc(Cl)cc(/C=N\Nc2ccccn2)c1O | 3 | -5 | 1 | -8 | 11 | 57*
Cn1nnnc1N=N/C(=N/Nc1ccccc1)c1ccccc1 | 76* | -24 | 27 | 25 | 81* | -1
COC(=O)[C@]12C[C@H](CC(=O)N3CCC(c4ccccc4)CC3)C(=O)N(Cc3ccc4c(c3)OCO4)C1=C[C@H](COCc1ccccc1)O[C@@H]2C | . | 9 | . | -19 | . | .
S=C(NCc1ccccn1)NN=Cc1ccccn1 | -2 | -32 | 8 | -18 | -1 | 74*
COc1cccc(/C=N/NC(=O)c2c(C)nc3ccc(Cl)cn23)c1O | 47 | -20 | 90* | 15 | 78* | 84*
CC(=O)NC(c1ccco1)c1ccc2cccnc2c1O (stereo not drawn) | 8 | . | 43 | . | 31 | -10

Compound activity: PubChem, several laboratories
